Results: PubChem BioAssay (NCI)
About 83,000 compounds went through this panel and 20% of them were active in at least one assay; those are over-represented in the sample as a whole.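 The endpoint reported here, percent growth, reads 100 for growth as untreated, 0 for no net growth and -100 for all cells dead.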 Calls of active or inactive are those of the source. How the source made its calls: active means growth percent below 10; inactive means the rest.

Assays:
Experiment in all cases: NCI-60 one-dose screen, 48 h (100 = growth as untreated, 0 = no growth, -100 = all killed)
Conditions in all cases: 10 µM unless noted
HCT-15 colon = system: HCT-15 colon
HT29 colon = system: HT29 colon
SNB-75 CNS = system: SNB-75 CNS
SNB-19 CNS = system: SNB-19 CNS
U251 CNS = system: U251 CNS
PC-3 prostate = system: PC-3 prostate
SK-MEL-5 melanoma = system: SK-MEL-5 melanoma
UACC-62 melanoma = system: UACC-62 melanoma
LOX IMVI melanoma = system: LOX IMVI melanoma
SK-MEL-28 melanoma = system: SK-MEL-28 melanoma

Measured: growth

COc1ccc(C(=O)COc2ccc(/C=C3\Oc4ccc5ccccc5c4C3=O)cc2)cc1
inactive: HCT-15 colon 126% | HT29 colon 111% | SNB-75 CNS 75.5% | SNB-19 CNS 85% | U251 CNS 99.5% | PC-3 prostate 81% | SK-MEL-5 melanoma 95.7% | UACC-62 melanoma 95.9% | LOX IMVI melanoma 93.5% | SK-MEL-28 melanoma 105%

C=CCN(/C=C/CN(CC=C)CC=C)CC=C
inactive: HCT-15 colon 100% | HT29 colon 100% | SNB-75 CNS 85.8% | SNB-19 CNS 97.8% | U251 CNS 97.3% | PC-3 prostate 89.4% | SK-MEL-5 melanoma 109% | UACC-62 melanoma 101% | LOX IMVI melanoma 103% | SK-MEL-28 melanoma 98.5%

COc1ccc(-c2ccc(O)c(C(=O)/C=C/c3cc(OC)c(OC)c(OC)c3)c2)cc1
inactive: HCT-15 colon 76.6% | HT29 colon 75% | SNB-75 CNS 96.9% | SNB-19 CNS 99.4% | U251 CNS 78% | PC-3 prostate 61.8% | SK-MEL-5 melanoma 71.7% | UACC-62 melanoma 67.1% | LOX IMVI melanoma 62.5% | SK-MEL-28 melanoma 104%

CC(C)Sc1nc(-c2ccc(Br)cc2)c(C#N)c(N2CCCCC2)n1
inactive: HCT-15 colon 96.2% | HT29 colon 94.5% | SNB-75 CNS 99.4% | SNB-19 CNS 105% | U251 CNS 99.9% | PC-3 prostate 97.5% | SK-MEL-5 melanoma 101% | UACC-62 melanoma 82.6% | LOX IMVI melanoma 108% | SK-MEL-28 melanoma 105%

COc1cc(/C=C/C(=O)CC(=O)/C=C/c2ccc(OC(=O)C3C4CC5CC(C4)CC3C5)c(OC)c2)ccc1OC(=O)C1C2CC3CC(C2)CC1C3 (stereo unspecified)
inactive: HCT-15 colon 135% | HT29 colon 105% | SNB-75 CNS 107% | SNB-19 CNS 106% | U251 CNS 111% | PC-3 prostate 82.8% | SK-MEL-5 melanoma 110% | UACC-62 melanoma 114% | LOX IMVI melanoma 108% | SK-MEL-28 melanoma 131%

C1CCC(C(CC2CCCCN2)C2CCCCC2)CC1 (stereo unspecified)
active: HT29 colon -53.8% | SNB-75 CNS 7.79% | U251 CNS -61.3% | SK-MEL-5 melanoma -94.3% | UACC-62 melanoma -7.18% | LOX IMVI melanoma -95.5% | SK-MEL-28 melanoma -84.8%
inactive: HCT-15 colon 25% | SNB-19 CNS 13.2% | PC-3 prostate 23.9%

Nc1ccc2c(c1Br)Cc1ccccc1-2
inactive: HCT-15 colon 69.9% | HT29 colon 111% | SNB-75 CNS 87.7% | SNB-19 CNS 98.9% | U251 CNS 93.6% | PC-3 prostate 83.4% | SK-MEL-5 melanoma 107% | UACC-62 melanoma 91% | LOX IMVI melanoma 90.5% | SK-MEL-28 melanoma 121%

Nc1nc(SCc2cccnc2)c2ncn(C3OC(CO)C(O)C3O)c2n1 (stereo unspecified)
inactive: HCT-15 colon 102% | HT29 colon 106% | SNB-75 CNS 101% | SNB-19 CNS 98.7% | U251 CNS 98.3% | PC-3 prostate 89.4% | SK-MEL-5 melanoma 99.5% | UACC-62 melanoma 84.8% | LOX IMVI melanoma 102% | SK-MEL-28 melanoma 111%

NS(=O)(=O)c1cc2c(cc1Cl)NC=NS2(=O)=O
inactive: HCT-15 colon 102% | HT29 colon 94.7% | SNB-75 CNS 96.3% | SNB-19 CNS 107% | U251 CNS 99.7% | PC-3 prostate 100% | SK-MEL-5 melanoma 107% | UACC-62 melanoma 103% | LOX IMVI melanoma 99.6% | SK-MEL-28 melanoma 108%

CCN(CC)CCNCC(=O)Oc1ccc(/C=C/C(=O)CC(=O)/C=C/c2ccc(OC(=O)CNCCN(CC)CC)c(OC)c2)cc1OC
active: HT29 colon -80.7% | SNB-75 CNS -8.49% | SK-MEL-5 melanoma -13.7% | LOX IMVI melanoma -66.5%
inactive: HCT-15 colon 14.4% | SNB-19 CNS 22% | U251 CNS 13.4% | PC-3 prostate 14.4% | UACC-62 melanoma 15.4% | SK-MEL-28 melanoma 14.5%

Cc1cc(=O)oc2cc(OCCn3c(C)nn(-c4ccc(Cl)cc4)c3=O)ccc12
active: HT29 colon 0.696%
inactive: HCT-15 colon 17.7% | SNB-75 CNS 20.4% | SNB-19 CNS 54.5% | U251 CNS 31.4% | PC-3 prostate 48.5% | SK-MEL-5 melanoma 10.8% | UACC-62 melanoma 43.3% | LOX IMVI melanoma 48% | SK-MEL-28 melanoma 40.8%

CCOC(=O)/C(=C/CC/C(C)=C/CC/C(C)=C/CCc1ccoc1)CC(=O)N1CCCCC1
active: SK-MEL-5 melanoma 9%
inactive: HCT-15 colon 69.2% | HT29 colon 55.5% | SNB-75 CNS 82.6% | SNB-19 CNS 36% | U251 CNS 66.6% | PC-3 prostate 28.7% | UACC-62 melanoma 23.8% | SK-MEL-28 melanoma 36.8%

CCc1nn2c(-c3ccc(Cl)cc3C)c(-c3cc(OC)c(OC)c(OC)c3)nc2s1
active: SNB-75 CNS 3.79%
inactive: HCT-15 colon 69.8% | HT29 colon 66.8% | SNB-19 CNS 56.8% | U251 CNS 89.7% | PC-3 prostate 64.1% | SK-MEL-5 melanoma 70.3% | LOX IMVI melanoma 77.1% | SK-MEL-28 melanoma 80.8%

CC(=O)N1N=C(c2ccc(Nc3nc(NCCO)nc(NCCO)n3)cc2)CC1c1ccc(Cl)cc1 (stereo unspecified)
inactive: HCT-15 colon 94.5% | HT29 colon 86.8% | SNB-75 CNS 84.7% | SNB-19 CNS 86.3% | U251 CNS 94.3% | PC-3 prostate 81.4% | SK-MEL-5 melanoma 98.3% | LOX IMVI melanoma 93.6% | SK-MEL-28 melanoma 104%

O=C(CC(C(=O)c1ccccc1)N1CCN(Cc2ccccc2)CC1)c1ccccc1 (stereo unspecified)
inactive: HCT-15 colon 57% | HT29 colon 54.7% | SNB-75 CNS 91.7% | SNB-19 CNS 99.4% | U251 CNS 74.9% | PC-3 prostate 93.8% | SK-MEL-5 melanoma 103% | LOX IMVI melanoma 73.4% | SK-MEL-28 melanoma 112%

O=C(NN1C(=O)c2cc(C(=O)O)c(C(=O)O)cc2C1=O)c1ccncc1
inactive: HCT-15 colon 103% | HT29 colon 108% | SNB-75 CNS 145% | SNB-19 CNS 106% | U251 CNS 100% | PC-3 prostate 84.6% | SK-MEL-5 melanoma 106% | UACC-62 melanoma 92.3% | LOX IMVI melanoma 109% | SK-MEL-28 melanoma 94.2%

O=c1c2c(=NCCCN3CCCC3)cc3c(=O)n(CCCN4CCCC4)c(=O)c4c(NCCCN5CCCC5)cc(c(O)n1CCCN1CCCC1)c2c4-3
active: HT29 colon -7.75% | SNB-75 CNS -83.1% | SNB-19 CNS 7.13% | U251 CNS 1.98% | SK-MEL-5 melanoma -66% | LOX IMVI melanoma -7.8% | SK-MEL-28 melanoma -42.3%
inactive: HCT-15 colon 12.9% | PC-3 prostate 11.7%

O=C(c1ccccc1)C(CN1CCCCC1)c1ccccc1 (stereo unspecified)
inactive: SNB-75 CNS 63.4% | SNB-19 CNS 78.5% | U251 CNS 15.9% | PC-3 prostate 49.8% | SK-MEL-5 melanoma 58.8% | SK-MEL-28 melanoma 58.8%
active: HCT-15 colon -22% | HT29 colon -13.4% | LOX IMVI melanoma -94.9%

COc1cnc2c(c1)C(=O)c1c-2n(CCCNC2=NCCS2)c(=O)c2cc(F)ccc12
inactive: HCT-15 colon 43.3% | HT29 colon 22.2% | SNB-75 CNS 33.1% | SNB-19 CNS 54.6% | U251 CNS 12.1% | PC-3 prostate 36.9% | UACC-62 melanoma 17.4% | SK-MEL-28 melanoma 79.2%
active: SK-MEL-5 melanoma 0.102% | LOX IMVI melanoma -73.8%

O=C(C(=O)N1CCOCC1)c1cn(CCCn2cc(C(=O)C(=O)N3CCOCC3)c3ccccc32)c2ccccc12
inactive: HCT-15 colon 104% | HT29 colon 99.7% | SNB-75 CNS 94.7% | SNB-19 CNS 93.9% | U251 CNS 102% | PC-3 prostate 89.9% | SK-MEL-5 melanoma 100% | LOX IMVI melanoma 104% | SK-MEL-28 melanoma 110%

C/C(=C\CCc1ccoc1)CC/C=C(\C)CCCNc1ccc(F)cc1
inactive: HCT-15 colon 93.3% | HT29 colon 78.8% | SNB-75 CNS 94.3% | SNB-19 CNS 97.7% | U251 CNS 94.2% | PC-3 prostate 94.9% | SK-MEL-5 melanoma 99.9% | UACC-62 melanoma 83.8% | SK-MEL-28 melanoma 96.6%

COc1cccc(N2CCN(c3cccc(C)n3)CC2)c1
inactive: HCT-15 colon 105% | HT29 colon 94.9% | SNB-75 CNS 133% | SNB-19 CNS 113% | U251 CNS 97.7% | PC-3 prostate 99.6% | SK-MEL-5 melanoma 92.4% | LOX IMVI melanoma 103% | SK-MEL-28 melanoma 111%

COc1cc(-c2nc3sc4c(c3c(=O)[nH]2)CCCCCC4)cc(OC)c1OC
inactive: HCT-15 colon 24.8% | HT29 colon 10.5% | SNB-19 CNS 21.2% | U251 CNS 25.8% | PC-3 prostate 38% | UACC-62 melanoma 19.1% | SK-MEL-28 melanoma 51.6%
active: SNB-75 CNS -0.669% | SK-MEL-5 melanoma 8.73%

COCCCNS(=O)(=O)c1ncnc2nc[nH]c12
inactive: HCT-15 colon 124% | HT29 colon 125% | SNB-75 CNS 116% | SNB-19 CNS 122% | U251 CNS 124% | PC-3 prostate 106% | SK-MEL-5 melanoma 109% | LOX IMVI melanoma 111% | SK-MEL-28 melanoma 152%

COc1ccc(C2=NN(C(N)=S)C(c3ccc4c(c3)OCO4)C2)cc1 (stereo unspecified)
active: HT29 colon 7.46% | LOX IMVI melanoma -18.2%
inactive: HCT-15 colon 23.2% | SNB-75 CNS 26.5% | SNB-19 CNS 46.9% | U251 CNS 21.6% | PC-3 prostate 33.3% | SK-MEL-5 melanoma 41.5% | SK-MEL-28 melanoma 75.4%

OC(c1cc(-c2cccc(Cl)c2)nc2ccccc12)C1CCCCN1 (stereo unspecified)
inactive: SNB-19 CNS 18.1%
active: HCT-15 colon -61.9% | HT29 colon -74.5% | SNB-75 CNS -5.41% | U251 CNS -85.1% | PC-3 prostate -26.2% | SK-MEL-5 melanoma -67.5% | LOX IMVI melanoma -90.7% | SK-MEL-28 melanoma -94.2%

COc1ccc(-c2nc3sc4c(c3c(=O)[nH]2)CCCCCC4)cc1
inactive: HCT-15 colon 27.7% | HT29 colon 14.3% | SNB-75 CNS 49.4% | SNB-19 CNS 66% | U251 CNS 46.8% | PC-3 prostate 70.2% | SK-MEL-5 melanoma 53.1% | UACC-62 melanoma 24.6% | SK-MEL-28 melanoma 62.1%
